From PubChem BioAssay
Rows were chosen to be rich in hits. Some 3.7% of all compounds tested hit in one or more screens of this group.
S2 tox – viability counter-screen for ATXN expression inhibitors; S2 cells (HEK-293 line with an ATXN2-luciferase reporter) viability, CellTiter-Fluor protease fluorescence, 24 h; Potency, µM (doses to about 56.7 µM), actives largely listed as cytotoxic; actives 0.49% (n = 400,000); AID 651635; further: potency means the concentration at half of the fitted maximal effect; nearly all actives have a fitted effect of over 40% in size
GLP-1R agonist – activates the human GLP-1 receptor; P43220; Potency, µM (titrated, usually from 45.6 µM), for the others: at the top dose activation, most hits filed as activators; HEK293 GLP-1R CRE-luciferase, luminescence, 4-6 h; cells express a hypersensitive GLP-1R form; actives 0.007% (n = 380,000); further: potency means the concentration at half of the fitted maximal effect; % of control where 0% means no effect
Target sequence (P43220 whole entry, looked up): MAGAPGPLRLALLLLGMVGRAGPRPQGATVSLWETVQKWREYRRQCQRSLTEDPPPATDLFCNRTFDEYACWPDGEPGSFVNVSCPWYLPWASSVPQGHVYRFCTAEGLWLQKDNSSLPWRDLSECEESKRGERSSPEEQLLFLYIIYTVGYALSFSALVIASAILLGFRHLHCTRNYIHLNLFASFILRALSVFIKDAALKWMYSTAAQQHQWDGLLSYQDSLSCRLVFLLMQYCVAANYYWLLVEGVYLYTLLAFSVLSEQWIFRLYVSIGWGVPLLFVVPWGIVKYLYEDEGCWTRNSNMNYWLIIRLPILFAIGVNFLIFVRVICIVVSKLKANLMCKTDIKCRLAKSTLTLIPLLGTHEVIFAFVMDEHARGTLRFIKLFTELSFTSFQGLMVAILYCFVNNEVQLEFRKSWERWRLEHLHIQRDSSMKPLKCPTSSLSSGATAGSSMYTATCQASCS
TGFb SMAD3 inh – inhibitors of TGF-b signaling; HepG2 CAGA-GFP TGF-b/SMAD3 reporter, GFP fluorescence, 18 h; TGF-beta stimulated, 500 pg/mL final; Potency, µM (top dose mostly 46.1 µM), without a hit: at the highest dose activity, negative = inhibition, most hits filed as inhibitors; actives 1.2% (n = 410,000); further: potency means the concentration at half of the fitted maximal effect; on the % scale 0 is the no-effect control and ±100 the full control effect; nearly all actives have a fitted effect of over 65% in size
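HEPG2 CAGA-GFP, 1000 cells/well; 2 h settle, 37 C; cpd via pin tool; TGF-b 500 pg/mL final; 18 h, 37 C; GFP imaging ex488/em500-530; %Activity normalised to -TGF-b and +DMSO controls; CRC fit, curve class.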
HepG2 tox – kills HepG2 cells in TGF-b inhibitor counter-screen; HepG2 CAGA-GFP viability, ATP luminescence, 18 h; actives 0.76% (n = 410,000); Potency, µM (doses to about 46.1 µM), for the others: at the top dose activity change, negative = cytotoxicity, hits mostly cytotoxic; further: potency means the concentration at half of the fitted maximal effect
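CellTiter-Glo luminescence gave cytotoxicity after 18 hours at 37 degrees C. The cells were HepG2 CAGA-GFP in 1% FBS DMEM, stimulated with 500 pg/mL TGF-beta after compound addition. %Activity was normalised to no-cell wells (complete cell-killing) and DMSO (no toxicity), and curves were fitted and classified.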
ATXN2 expr inh – reduces ATXN2 reporter expression in HEK-293 cells. actives 0.72% (n = 360,000). HEK-293 ATXN2-luciferase reporter, luminescence, 24 h. Potency, µM (highest dose often 57 µM), inactives show top-dose activity change, negative = inhibition, hits mostly inhibitors; further: potency means the concentration at half of the fitted maximal effect; on the % scale 0 is the no-effect control and ±100 the full control effect; nearly all actives have a fitted effect of over 55% in size
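ATXN2-luciferase reporter cells (luciferase flanked by upstream and downstream ATXN2 gene portions) were treated 24 h at 37 °C with compounds at up to 57 uM. SteadyGlo luminescence gave expression; GF-AFC fluorescence gave viability.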
GLP-1R inv ag – GLP-1 receptor (human) inverse agonism; actives 1.6% (n = 410,000); HEK293 GLP-1R CRE-luciferase, luminescence, 24 h; GLP-1R form is constitutively active; Potency, µM (doses to about 38.3 µM), for inactives: at the highest dose activity change, negative = inhibition, actives largely listed as inhibitors; AID 624417; further: potency means the concentration at half of the fitted maximal effect; on the % scale 0 is the no-effect control and ±100 the full control effect; nearly all actives have a fitted effect of over 55% in size
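GLP-1R inverse agonism mode: basal reporter luminescence in engineered HEK293 cells measured after one day of compound exposure at 37 deg C, with a 12 min room-temperature detection step.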
SKNSH spheroid – kills SK-N-SH neuroblastoma spheroids in orthogonal 3D test. shares compounds with ATXN2 expr inh. actives 70% (n = 65). Potency, µM (titrated, usually from 30.7 µM), hits mostly inhibitors. AID 1347135. SK-N-SH 3D spheroid viability, PI/Hoechst imaging, 72 h
SJGBM2 3D viab – lowers viability of SJ-GBM2 3D spheroids; shares compounds with ATXN2 expr inh; SJ-GBM2 3D spheroid viability, PI/Hoechst imaging, 72 h; Potency, µM (highest dose often 30.7 µM), most hits filed as inhibitors; actives 80% (n = 65); AID 1347136
Daoy 3D tox – Daoy 3D spheroid viability loss. Potency, µM (top dose mostly 30.7 µM), actives largely listed as inhibitors. AID 1347137. actives 50% (n = 65). Daoy 3D spheroid viability, PI/Hoechst imaging, 72 h. shares compounds with ATXN2 expr inh
TC32 3D caspase – caspase activation in TC32 3D spheroids, orthogonal test; Potency, µM (top dose mostly 30.7 µM), actives largely listed as inhibitors; actives 30% (n = 65); shares compounds with ATXN2 expr inh; TC32 3D spheroids, caspase-3/7 fluorescence imaging, 24 h; AID 1347138
TC32 3D tox – reduced viability of TC32 3D spheroids, orthogonal test. TC32 3D spheroid viability, PI/Hoechst imaging, 72 h. actives 60% (n = 65). shares compounds with ATXN2 expr inh. Potency, µM (highest dose often 30.7 µM), actives largely listed as inhibitors
MG63 spheroid – kills MG-63 (6-TG R) spheroids in orthogonal 3D test | Potency, µM (series often up to 30.7 µM), hits mostly inhibitors | actives 50% (n = 65) | shares compounds with ATXN2 expr inh | AID 1347140 | MG-63 (6-TG R) 3D spheroid viability, PI/Hoechst imaging, 72 h
RD spheroid – reduced viability of RD 3D spheroids, orthogonal test. shares compounds with ATXN2 expr inh. RD rhabdomyosarcoma 3D spheroid viability, PI/Hoechst imaging, 72 h. Potency, µM (series often up to 30.7 µM), hits mostly inhibitors. actives 50% (n = 65). AID 1347141
The depositor's hits bear a star; i = inactive; ? = inconclusive; . = not tested or not shown; [ ] = remark or other dose. The call rests on the fitted dose curve; in most records, active means well fitted curve in the direction sought with a large enough effect; inconclusive means small, poorly fitted or top-dose-only effect, or another doubt; inactive means no such curve, though single readings can be large; an effect the other way counts as inactive or inconclusive.

SMILES | S2 tox | GLP-1R agonist | TGFb SMAD3 inh | HepG2 tox | ATXN2 expr inh | GLP-1R inv ag | SKNSH spheroid | SJGBM2 3D viab | Daoy 3D tox | TC32 3D caspase | TC32 3D tox | MG63 spheroid | RD spheroid
COc1cc(C(C)=O)ccc1OCCCN1CCC(c2noc3cc(F)ccc23)CC1 | i | 13.7% | . | . | 6.8% | . | ? | 4.06µM* | 16.2µM* | i | i | 12.8µM* | 14.4µM*
CC1CCCCN1C(=O)COC(=O)CSc1ccc(C(N)=O)cc1[N+](=O)[O-] (stereo not drawn) | i | 9.7% | 15.8% | 12.3% | -6.6% | 5.0% | . | . | . | . | . | . | .
Cc1cccc(-c2ccc3[nH]c4c(c3c2)CCN2C[C@@H]([C@H](C)O)[C@@H](N(C)C(=O)Nc3ccc(F)cc3)C[C@@H]42)c1 | . | -1.4% | ? | -115.7% | ? | ? | . | . | . | . | . | . | .
CC(NCC(O)COCc1ccc(Cl)cc1)c1ccccc1 (stereo not drawn) | ? | -0.3% | -19.7% | -55.9% | ? | ? | . | . | . | . | . | . | .
COc1cc2nc(SCc3ccc(Cl)cc3Cl)n(Cc3cccs3)c(=N)c2cc1OC | ? | 1.7% | -11.2% | -4.0% | -1.3% | -6.9% | . | . | . | . | . | . | .
CCOc1cc(N2CCC(O)CC2)ccc1Nc1ncc2c(n1)N(C)c1ccccc1C(=O)N2C | . | . | . | . | 64.0% | . | ? | i | i | i | i | i | ?
COC(=O)Nc1nc2ccc(C(=O)c3ccc(F)cc3)cc2[nH]1 | . | . | . | . | -9.8% | . | 1.02µM* | 0.909µM* | ? | ? | 2.04µM* | ? | ?
C=CCn1c(SCC#N)nc2ccc(Cl)cc2c1=O | . | . | 14.0% | -3.1% | . | . | . | . | . | . | . | . | .
Cn1cc(CNCC2CCN(c3ncc(C(=O)NO)cn3)CC2)c2ccccc21 | . | . | . | . | 60.6% | . | 0.0204µM* | 0.0256µM* | 0.181µM* | ? | 0.0644µM* | 0.722µM* | 0.323µM*
Cc1ccc(-c2ncn(-c3ccc(Nc4nccc(-c5cccc(N6CCOCC6)c5)n4)cc3)n2)cn1 | . | . | . | . | 4.85µM* | . | 0.909µM* | 1.62µM* | . | i | i | i | ?
CC(C)(C)NC(=O)[C@H]1CN(Cc2cccnc2)CCN1C[C@@H](O)C[C@@H](Cc1ccccc1)C(=O)N[C@H]1c2ccccc2C[C@H]1O | . | -0.3% | . | . | ? | . | i | i | i | i | i | i | i
O=[N+]([O-])c1ccc(N2CCOCC2)cc1O | ? | 3.6% | 13.9% | -2.3% | 7.7% | 0.7% | . | . | . | . | . | . | .
Cc1c(C)n(CCN(C)C)c2ncnc(NCc3ccccc3)c12 | i | 9.0% | 9.9% | -1.3% | 3.1% | 7.7% | . | . | . | . | . | . | .
Cc1ccc2nc(C3CCCCC3)c(Cc3ccsc3)n2c1 | ? | 5.8% | . | . | ? | ? | . | . | . | . | . | . | .
O=C(Nc1cccnc1Cl)c1ccc2c(Cl)c3c(nc2c1)CCC3 | i | 10.5% | -24.0% | 1.4% | 109.1%[11.3 µM] | 20.7% | . | . | . | . | . | . | .
CC(=O)O[C@@]12CO[C@H]1C[C@H](O)[C@@]1(C)C(=O)[C@H](O)C3=C(C)[C@@H](OC(=O)C(O)[C@@H](NC(=O)OC(C)(C)C)c4ccccc4)C[C@@](O)([C@@H](OC(=O)c4ccccc4)[C@@H]21)C3(C)C (stereo partly drawn) | . | . | . | . | ? | . | 0.0256µM* | 0.0046µM* | 2.56µM* | i | ? | 8.1µM* | ?
CC(=O)OCC(=O)[C@@]12N=C(C)O[C@@H]1C[C@H]1[C@@H]3CCC4=CC(=O)C=C[C@]4(C)[C@H]3[C@@H](O)C[C@@]12C | i | . | . | . | -6.3% | . | i | ? | i | i | i | i | i
C(=Nc1cccnc1)c1ccnc2ccccc12 | . | . | -6.2% | -1.5% | . | . | . | . | . | . | . | . | .
CC(C)C[C@H](NC(=O)[C@H](Cc1ccccc1)NC(=O)c1cnccn1)B(O)O | 50.1µM* | . | . | . | 0.0273µM* | . | 0.0102µM* | 0.0162µM* | 0.0323µM* | 0.181µM* | 0.0181µM* | 0.081µM* | 0.0114µM*
CCOc1ccccc1NC(=O)C(NS(=O)(=O)c1ccc2c(c1)CCC(=O)N2)c1ccccc1 (stereo not drawn) | i | . | 146.9% | 144.2% | 3.4% | -5.1% | . | . | . | . | . | . | .
O=C(c1cccc(F)c1)N(Cc1cc2cc3c(cc2nc1N1CCOCC1)CCC3)CC1CCCO1 (stereo not drawn) | i | . | . | . | . | . | . | . | . | . | . | . | .
CC(=O)O[C@H]1C(=O)[C@@]2(C)[C@H]([C@H](OC(=O)c3ccccc3)[C@]3(O)C[C@H](OC(=O)[C@H](O)[C@@H](NC(=O)c4ccccc4)c4ccccc4)C(C)=C1C3(C)C)[C@]1(OC(C)=O)CO[C@@H]1C[C@@H]2O | ? | 18.2% | -19.7% | -39.5% | -24.2% | -67.3% | 0.144µM* | 0.0102µM* | 0.144µM* | ? | 0.0144µM* | ? | 0.0574µM*
O=C1C(Cl)=C(NCCN2CCOCC2)C(=O)c2ncccc21 | . | . | . | . | 9.68µM* | . | 3.23µM* | 4.56µM* | 6.44µM* | i | 11.4µM* | 5.11µM* | 11.4µM*
